Experimental data as given in PubChem BioAssay (NCI).
Compounds without any hit were thinned out: in the full panel of roughly 83,000, 20% have a hit.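 Method: cells in 96-well plates; compound added at one concentration; 48 h incubation; percent growth measured; values under 10 scored active.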 A number with no mark means an inactive call. The source made the active and inactive calls.

Assays:
Assay in all cases: NCI-60 one-dose screen, 48 h (100 = growth as untreated, 0 = no growth, -100 = all killed)
Conditions in all cases: 10 µM unless noted
[1] = system: NCI-H23 lung
[2] = system: NCI-H226 lung
[3] = system: NCI-H322M lung
[4] = system: HOP-62 NSCLC
[5] = system: NCI-H460 lung
[6] = system: NCI-H522 lung
[7] = system: A549/ATCC NSCLC
[8] = system: 786-0 renal
[9] = system: MALME-3M melanoma
[10] = system: MDA-MB-231 breast
[11] = system: RXF 393 renal
[12] = system: SF-268 CNS
[13] = system: SF-295 CNS
[14] = system: SF-539 CNS
[15] = system: UACC-257 melanoma
[16] = system: M14 melanoma
[17] = system: HCT-15 colon
[18] = system: COLO 205 colon
[19] = system: DU-145 prostate
[20] = system: K-562 leukemia

Cn1cc(-c2csc(-c3cn(C)c4ncccc34)n2)c2cc(Br)cnc21
growth [1]: 82%
growth [2]: 101%
growth [3]: 104%
growth [4]: 100%
growth [5]: 95.4%
growth [6]: 98.7%
growth [7]: 87%
growth [8]: 93.8%
growth [9]: 107%
growth [10]: 61.9%
growth [11]: 81.2%
growth [12]: 105%
growth [13]: 82.1%
growth [14]: 109%
growth [15]: 96.2%
growth [16]: 80.7%
growth [17]: 81.1%

CC[N+](CC)(CCOCCOCC[N+](CC)(CC)Cc1ccc([N+](=O)[O-])cc1)Cc1ccc([N+](=O)[O-])cc1
growth [1]: 99.2%
growth [2]: 91.7%
growth [3]: 117%
growth [4]: 76.4%
growth [5]: 96.8%
growth [6]: 93.4%
growth [8]: 109%
growth [18]: 106%
growth [19]: 119%
growth [20]: 98%
growth [9]: 105%
growth [10]: 91.3%
growth [11]: 110%
growth [12]: 98.6%
growth [13]: 103%
growth [14]: 105%
growth [15]: 90.9%
growth [16]: 101%

O=C1NC(=O)/C(=C\c2ccccc2)C2=C1CCCC2
growth [1]: -44.7% (active)
growth [2]: 92.3%
growth [3]: 107%
growth [4]: 119%
growth [5]: 85.5%
growth [6]: -87.4% (active)
growth [8]: 61.7%
growth [18]: -63.2% (active)
growth [19]: 25.7%
growth [20]: -37.8% (active)
growth [9]: 50.6%
growth [10]: 92.1%
growth [11]: 13.3%
growth [12]: 39.4%
growth [13]: 88.2%
growth [14]: 27.4%
growth [15]: -64.6% (active)
growth [16]: 36.4%
growth [17]: 20.9%

Cc1cccc(Cl)c1NC(=O)c1ccc2nc(NC(=O)NC3CC(C)(C)NC(C)(C)C3)sc2c1
growth [1]: 91%
growth [2]: 103%
growth [3]: 81.8%
growth [4]: 68.3%
growth [5]: 101%
growth [6]: 88.6%
growth [8]: 84.6%
growth [18]: 15.3%
growth [19]: 103%
growth [20]: 9.24% (active)
growth [9]: 82.2%
growth [10]: 54%
growth [11]: 35.8%
growth [12]: 70.4%
growth [13]: 79.7%
growth [14]: 41.8%
growth [16]: 93.6%
growth [17]: 103%

O=[N+]([O-])c1ccc2c(c1)S(=O)c1cc([N+](=O)[O-])ccc1N2
growth [1]: 103%
growth [2]: 91.9%
growth [3]: 117%
growth [4]: 67.3%
growth [5]: 96.4%
growth [6]: 97%
growth [8]: 108%
growth [18]: 108%
growth [19]: 116%
growth [20]: 115%
growth [9]: 113%
growth [10]: 96.3%
growth [11]: 104%
growth [12]: 104%
growth [13]: 106%
growth [14]: 98.3%
growth [15]: 96.6%
growth [16]: 91.7%
growth [17]: 99%

COc1ccc(-c2c3c(nn2-c2ccc(N)cc2)CCc2cnoc2-3)cc1OC
growth [1]: 93.4%
growth [2]: 95.8%
growth [3]: 103%
growth [4]: 104%
growth [5]: 101%
growth [6]: 70.4%
growth [7]: 85.2%
growth [8]: 84.9%
growth [9]: 106%
growth [10]: 88.5%
growth [11]: 93%
growth [12]: 90.8%
growth [13]: 85.4%
growth [14]: 94.5%
growth [15]: 112%
growth [16]: 97.8%
growth [17]: 85.6%

O=C(/C=C/c1cc2ccccc2[nH]c1=O)c1ccc(O)cc1
growth [1]: 56.9%
growth [2]: 98.7%
growth [3]: 51.8%
growth [4]: 42.5%
growth [5]: 1.97% (active)
growth [6]: -44.1% (active)
growth [8]: 62.6%
growth [18]: 105%
growth [19]: -44.1% (active)
growth [20]: 5.94% (active)
growth [9]: 83.7%
growth [10]: 59.5%
growth [11]: 0.37% (active)
growth [12]: 20.4%
growth [13]: 54%
growth [14]: 23.3%
growth [15]: 92.6%
growth [16]: 76%
growth [17]: 35.2%

COC(=O)[C@]1(CCSC)N[C@H](c2cn(-c3ccccc3)nc2C)[C@@H]2C(=O)N(c3ccc(C)cc3)C(=O)[C@@H]21
growth [1]: 100%
growth [2]: 129%
growth [3]: 104%
growth [4]: 99.5%
growth [5]: 104%
growth [6]: 89.6%
growth [7]: 90.5%
growth [8]: 97.1%
growth [19]: 103%
growth [9]: 99%
growth [10]: 104%
growth [11]: 133%
growth [12]: 98.2%
growth [13]: 97%
growth [15]: 102%
growth [16]: 96.6%
growth [17]: 96.7%

O=c1[nH]c(Cl)nc2c1cnn2-c1ccccc1
growth [1]: 81.3%
growth [2]: 92.5%
growth [3]: 112%
growth [4]: 91.3%
growth [5]: 95.3%
growth [6]: 97.1%
growth [7]: 113%
growth [18]: 107%
growth [19]: 104%
growth [20]: 43%
growth [9]: 104%
growth [10]: 92.3%
growth [11]: 111%
growth [12]: 93%
growth [13]: 85.2%
growth [14]: 77.2%
growth [15]: 106%
growth [16]: 84.9%
